Assay outcomes (PubChem)
CYP2C19 activ: activators of human cytochrome P450 2C19; activation factor at 5 µM; recombinant CYP2C19, luciferin-H EGE luminescence; active compounds read high; 0 = fully inhibited enzyme, 1 = untreated enzyme; AID 1025; 96,000 tested, under 10 active;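 active = activation factor of at least 2 at 5 µM in the primary screen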
CYP2C19 inhib: blocks human cytochrome P450 2C19 | P33261 | CYP2C19 Supersomes, luciferin-H EGE luminescence, 30 min | inhibition, % at 5 µM | 96,000 tested, 21% active;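 active = CYP2C19 inhibition above a set limit at 5 µM in the primary screen, cut at about 50% in these data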
hDAT+cocaine: human DAT dopamine uptake with cocaine, either direction | Q01959 | 110,000 tested, 1.3% active | LLC-PK1 hDAT cells, [14C]-dopamine uptake with cocaine IC80; actives deviate in either direction | B-score at 10 µM;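 active = Z score or B-score, a plate-position-corrected score, falls beyond the plate's 99.7% confidence bounds, in either direction; inactive = both scores lie inside the 99.7% bounds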
CYP2C9 act: activators of human CYP2C9; AID 1024; recombinant CYP2C9, luciferin-H conversion, luminescence; active compounds read high; factor 1 = untreated enzyme, 0 = blocked; activation factor at 5 µM; P11712; 96,000 tested, 1.4% active;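 active = activation factor of 2 or more for CYP2C9 at a 5 µM dose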
CYP2C9 inhib: human CYP2C9 inhibition; CYP2C9 Supersomes, luciferin-H conversion, luminescence; inhibition, % at 5 µM; 96,000 tested, 20% active;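 active = blocking of liver enzyme CYP2C9 beyond about 50% at 5 µM, limit read from the data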
D1 allo mod: allosterically modulates the human D1 dopamine receptor. P21728. HEK293 D1, CRE-luciferase, dopamine EC30 potentiation; actives deviate in either direction. B-score at 10 µM. 58,000 tested, 5.9% active;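 active = luminescence count or its row- and column-corrected plate score outside the 99.7% band of the plate's sample wells, on either side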
Target sequence (P21728 whole entry, looked up): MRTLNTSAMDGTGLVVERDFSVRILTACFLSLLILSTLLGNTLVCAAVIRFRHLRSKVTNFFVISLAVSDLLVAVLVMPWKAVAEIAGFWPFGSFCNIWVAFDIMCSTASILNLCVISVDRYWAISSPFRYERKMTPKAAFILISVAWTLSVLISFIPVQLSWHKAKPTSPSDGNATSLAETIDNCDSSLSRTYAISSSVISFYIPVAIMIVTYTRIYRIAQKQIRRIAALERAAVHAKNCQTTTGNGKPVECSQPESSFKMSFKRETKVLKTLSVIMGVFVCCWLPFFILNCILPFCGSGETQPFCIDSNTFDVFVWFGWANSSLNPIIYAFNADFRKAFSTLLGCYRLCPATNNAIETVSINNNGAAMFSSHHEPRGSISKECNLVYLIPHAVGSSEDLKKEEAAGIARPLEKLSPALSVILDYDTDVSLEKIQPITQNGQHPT
Of the large screens only hits and unclear results are named; the others gave an inactive call. Rows were chosen to be rich in hits. Some 28% of all compounds tested hit in one or more screens of this group.

CCCCNC(=O)c1sc2nc(C)cc(COC)c2c1-n1cccc1	none (no result: hDAT+cocaine)
CCOC(=O)COc1ccc2c(c1)c(C(=O)OCC)c(C)n2CC	CYP2C19 inhib 80.3
CN(C)c1cccc(C(=O)Nc2ccc(N3CCOCC3)cc2)c1	none (no result: D1 allo mod)
CCC(Oc1ccccc1)C(=O)N1CCN(c2ccccn2)CC1 (configuration not stated)	CYP2C19 inhib 79, CYP2C9 inhib 85
CN(CC(=O)N1CCCCC1)S(=O)(=O)c1cccc2cccnc12	CYP2C9 act 2.1
O=C(C1CCCN(Cc2ccccc2Br)C1)N1CCCCC1 (configuration not stated)	none
CCOc1ccccc1NC(=O)C1CC2CCCC(C1)C2=O (configuration not stated)	none
CCC(Sc1ccc2nnc(-c3ccc(F)cc3)n2n1)C(=O)OC (configuration not stated)	CYP2C9 inhib 60.7
O=[N+]([O-])c1ccc(Cl)c(/C=N/N2CCN(C3c4ccccc4-c4ccccc43)CC2)c1	none (no result: D1 allo mod)
NC(=O)CC(NC(=O)Cc1ccc(Br)cc1)c1ccc(N2CCC(Cc3ccccc3)CC2)c([N+](=O)[O-])c1 (configuration not stated)	none (no result: CYP2C19 activ, CYP2C19 inhib, CYP2C9 act, CYP2C9 inhib, D1 allo mod)
COc1ccc(CNc2ccc(-c3ccccc3OC)nn2)cc1	hDAT+cocaine 3.2 (no result: D1 allo mod)
CC(C)CC(NC(N)=O)C(=O)OCC(=O)NC(=O)NC1CCCC1 (configuration not stated)	CYP2C19 inhib 57
COc1cc(CCCN2C(=S)NC[C@@H]2CC2CCCCC2)cc(OC)c1OC	none (no result: CYP2C19 activ, CYP2C19 inhib, CYP2C9 act, CYP2C9 inhib, D1 allo mod)
CCN(CC)CCOC(=O)c1ccc(NC(=O)COc2cc(=O)n(CC)c3ccccc23)cc1	CYP2C19 inhib 66, CYP2C9 inhib 52
Cc1cc(NC(=O)CCCSc2nc(-c3ccco3)cc(C(F)(F)F)n2)no1	none
CN(CC(=O)NCc1ccc(Cl)cc1)S(=O)(=O)c1cccc2cccnc12	none (no result: D1 allo mod)
O=C(Cn1c(=O)oc2cc(S(=O)(=O)N3CCc4ccccc43)ccc21)N1CCCCC1	none
CCn1c(SCC(=O)Nc2cccc(F)c2)nc2c(c1=O)SC(C)C2 (configuration not stated)	none (no result: CYP2C19 activ, CYP2C19 inhib, CYP2C9 act, CYP2C9 inhib, D1 allo mod)
O=C(Nc1ccc(-n2nncc2-c2ccco2)cc1)c1cccc(F)c1	CYP2C19 inhib 96, CYP2C9 inhib 72 (no result: hDAT+cocaine, D1 allo mod)
CCOC(=O)N1CC=C2C(C#N)=C(N)C(C#N)(C#N)[C@H](c3ccccc3OCC)[C@H]2C1	none
NC(=O)CC(NC(=O)Cc1ccc(Br)cc1)c1ccc(NCCc2ccccc2F)c([N+](=O)[O-])c1 (configuration not stated)	none (no result: CYP2C19 activ, CYP2C19 inhib, CYP2C9 act, CYP2C9 inhib, D1 allo mod)
Cc1cc(N2CCC(C)CC2)nc(SCC(=O)c2ccccc2)n1	none (no result: CYP2C19 activ, CYP2C19 inhib, CYP2C9 act, CYP2C9 inhib, D1 allo mod)
CCOC(=O)c1c(NC(=O)COC)sc(C(C)=O)c1C	none (no result: D1 allo mod)
O=C(/C=C/c1ccc(Cl)cc1)NCCSc1ccccc1	none (no result: hDAT+cocaine, D1 allo mod)
Cc1ccc(Nc2nc(C3CC3)cs2)cc1	D1 allo mod -4.87 (no result: hDAT+cocaine)
CSc1nnc2c3c4c(sc3c(=O)n(-c3ccccc3)n12)CC(C)(C)OC4	D1 allo mod 5.9
CCCOc1ccc([N+](=O)[O-])cc1C1NC(=S)NC(c2ccccc2)=C1C(=O)OCC (configuration not stated)	CYP2C9 inhib 67 (no result: D1 allo mod)
COc1ccc2c(=O)c(C(=O)NCCc3ccc(OC)c(OC)c3)c[nH]c2c1	CYP2C9 inhib 53.5
CCc1nnc(SCc2ccc([N+](=O)[O-])cc2)nc1CC	none (no result: CYP2C19 activ, CYP2C19 inhib, CYP2C9 act, CYP2C9 inhib, D1 allo mod)
COc1cc(C2Nc3ccc4ncccc4c3C3=C2C(=O)CCC3)ccc1O (configuration not stated)	CYP2C19 inhib 91, CYP2C9 inhib 66
O=S(=O)(NCC1CCCO1)c1cc(Br)c(Br)s1 (configuration not stated)	CYP2C19 inhib 66, CYP2C9 act 2
COC(=O)c1cc2sccc2n1Cc1nc(-c2ccc(OC)cc2)oc1C	none
CCC(C)Oc1nc2ccccc2nc1NS(=O)(=O)c1ccccc1 (configuration not stated)	none (no result: D1 allo mod)
CCOC(=O)N1CCN(c2nc3ccccc3nc2C(C#N)S(=O)(=O)c2ccc(C)cc2)CC1 (configuration not stated)	CYP2C9 inhib 92.3 (no result: hDAT+cocaine)
CCC(C)NC(=O)c1c(C)cc(=O)oc1C (configuration not stated)	none
Nc1nc(SCc2ccccc2Cl)nc2nc3c(cc12)CCCC3	none (no result: D1 allo mod)
NNC(=O)c1cccc(COc2ccccc2Br)c1	CYP2C19 inhib 98, CYP2C9 inhib 78 (no result: hDAT+cocaine, D1 allo mod)
CCC(C)OC(=O)C1=C(C)NC2=C(C(=O)C(C(=O)OC)C(C)C2)C1c1ccc(N(C)C)cc1 (configuration not stated)	none
O=C(Oc1ccc(Cl)c2cccnc12)N1CCCCC1	CYP2C19 inhib 55
O=S(=O)(c1ccc(Cl)cc1)N1CCC(n2cnc3cc(C(F)(F)F)ccc32)CC1	none (no result: CYP2C19 activ, CYP2C19 inhib, CYP2C9 act, CYP2C9 inhib, D1 allo mod)
COc1ccc(C(=O)NCC(c2ccc(F)cc2)N2CCOCC2)cc1S(=O)(=O)N1CCCC1 (configuration not stated)	CYP2C19 inhib 92
Cc1sc2ncn(-n3c(C)ccc3C)c(=O)c2c1C	none
COC(=O)C(C)N1CCC(=O)c2ccccc2S1(=O)=O (configuration not stated)	none (no result: CYP2C19 activ, CYP2C19 inhib, CYP2C9 act, CYP2C9 inhib, D1 allo mod)
CCOC(=O)c1c(C)n(CCNC(C)=O)c2ccc(O)cc12	CYP2C19 inhib 60.4 (no result: D1 allo mod)
C/C(=C\c1ccccc1)C(=O)Nc1cc(C)on1	none (no result: D1 allo mod)
CC(=O)N(C)c1ccc(NC(=O)/C=C/c2ccccc2Cl)cc1	none (no result: D1 allo mod)
Cc1ccccc1/C=c1\s/c(=C\C(=O)C(C)(C)C)[nH]c1=O	none (no result: D1 allo mod)
COc1ccc(-c2cc(C(F)(F)F)n3nc(C(=O)NCc4ccco4)c(Cl)c3n2)cc1	none (no result: D1 allo mod)
Cc1cccc(S(=O)(=O)C(C#N)c2nc3ccccc3nc2N2CCOCC2)c1 (configuration not stated)	CYP2C9 inhib 56.4
Cc1ccccc1Cn1c(C(=O)OC(C)C)cc2c1ccn2C	CYP2C19 inhib 53 (no result: D1 allo mod)
Cc1cc(C(=O)CSc2ccc(Cl)cc2)cc(C)c1OC(=S)N(C)C	CYP2C9 inhib 67.2 (no result: D1 allo mod)
CCN1CCN(Cc2ccc(NC(=O)Nc3ccccc3)cc2)CC1	D1 allo mod -5.8
CCCCNC(=O)COC(=O)c1ccc(Cl)c(S(N)(=O)=O)c1	none (no result: D1 allo mod)
COC(=O)CNc1c(-c2ccccc2)nc2ccc(Br)cn12	CYP2C19 inhib 69, CYP2C9 inhib 77 (no result: D1 allo mod)
CC1Cc2nc(SCC(=O)N3CCN(c4ccccc4)CC3)n(CCc3ccccc3)c(=O)c2S1 (configuration not stated)	CYP2C9 inhib 76 (no result: D1 allo mod)
CCOC(=O)C(Cc1cc(C(C)=O)ccc1OCC)C(=O)OCC	none
O=C(Nc1ccc(N2CCOCC2)cc1)c1cccc(S(=O)(=O)N2CCCCC2)c1	none (no result: D1 allo mod)
CC(=O)O[C@H]1CC(C)(C)C(=C=C/C(C)=C/C=C/C(C)=C/C=C/C=C(C)/C=C/C=C(\C)C(=O)C[C@@]23O[C@]2(C)C[C@@H](O)CC3(C)C)[C@](C)(O)C1	none (no result: CYP2C19 activ, CYP2C19 inhib, CYP2C9 act, CYP2C9 inhib, D1 allo mod)
CCOc1ccc2nc(NC(=O)c3ccoc3C)sc2c1	CYP2C19 inhib 100, CYP2C9 inhib 85, D1 allo mod -5.6
Cc1ccccc1N(CC(=O)NCc1ccc2c(c1)OCO2)C(=O)CCC(=O)Nc1ccccn1	none
